Laboratory results taken from PubChem BioAssay (NCI).
The panel holds about 79,000 compounds, 15% with a hit somewhere; the sample as a whole holds those more often. A number with no mark means an inactive call. Calls of active or inactive are those of the source. No stated cut-off is given here; in the data, active means growth inhibition above about 70%; inactive means the rest.

Tests used:
[1] = NCI Yeast Anticancer Drug Screen. Data for the rad50 strain (AID 155);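 further: 0% = growth of vehicle-only cultures of the same strain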; conditions: S. cerevisiae rad50 strain growth inhibition; at 50.0 µM; stronger effect = higher value
How it was run: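 Cells are treated with compound, grown, and their growth is then scored against vehicle-only cultures of the same repair-deficient yeast strain.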

[2] = NCI Yeast Anticancer Drug Screen. Data for the mec2-1 strain (AID 157); conditions: S. cerevisiae mec2-1 strain, at 50.0 µM, stronger effect = higher value
How it was run: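 Readout is yeast growth inhibition, normalised to vehicle-treated controls, in the mec2-1 strain exposed to compound.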

[3] = NCI Yeast Anticancer Drug Screen. Data for the sgs1 mgt1 strain (AID 161);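 further: 0% = growth of cultures given vehicle only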; conditions: S. cerevisiae sgs1 mgt1 strain, at 50.0 µM, stronger effect = higher value
How it was run: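 Compounds are added to genetically altered yeast, and growth is compared with cultures given vehicle alone to give percent inhibition.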

[4] = NCI Yeast Anticancer Drug Screen. Data for the cln2 rad14 strain (AID 165);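 further: 0% = growth equal to vehicle treated cultures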; conditions: S. cerevisiae cln2 rad14 strain, at 50.0 µM, stronger effect = higher value
How it was run: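 Relative to vehicle controls, growth inhibition of compound-treated cln2 rad14 yeast was recorded.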

[5] = NCI Yeast Anticancer Drug Screen. Data for the bub3 strain (AID 167); conditions: S. cerevisiae bub3 mutant strain, at 50.0 µM, stronger effect = higher value
How it was run: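 Part of a panel of yeast mutants defective in DNA damage repair or cell cycle regulation. Each strain is grown with compound, and inhibition is calculated relative to solvent-treated cultures.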

[6] = NCI Yeast Anticancer Drug Screen. Data for the mlh1 rad18 strain (AID 175); conditions: S. cerevisiae mlh1 rad18 strain growth inhibition; at 50.0 µM; stronger effect = higher value
How it was run: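 Test agents were incubated with a yeast strain of defined genotype (DNA damage repair defect). Inhibition of growth was derived by comparison with vehicle-exposed cultures.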

Row | SMILES | growth inhibition [1] | growth inhibition [2] | growth inhibition [3] | growth inhibition [4] | growth inhibition [5] | growth inhibition [6]
1 | Cc1ccc2nc(Nc3nc(C)cc(C)n3)[nH]c2c1 | -36.9% | -31.6% | -21.9% | -0.3% | -17.8% | -11.9%
2 | COC(=O)C(N)C(C)(C)S (stereo unspecified) | -9.9% | -2.75% | -3.65% | -10% | 6.85% | 2.5%
3 | CCOC(=O)/C(=C\c1ccccc1)C(=O)O | -6.75% | -29.9% | -6.25% | 26% | -21.9% | -1.8%
4 | C/C(=N\N)C1C(=O)c2ccccc2C1=O | 6.1% | 5.05% | 13.7% | 20.8% | 8.8% | 11.3%
5 | Cn1c(-c2ccccc2)c/c(=N\NS(C)(=O)=O)c2cc(S(=O)(=O)O)ccc21 | -7.1% | -27.7% | -0.25% | -3% | 11.2% | 10.2%
6 | C=CCc1cc2c(cc1COC(C)=O)OCO2 | -35.7% | -17.9% | -15.4% | -36.5% | -10.6% | -28%
7 | COc1ccccc1NC(=O)Nc1ccc(Nc2ccccc2)cc1 | 92.7% (active) | 94.2% (active) | 92.2% (active) | 90.3% (active) | 92.2% (active) | 92.7% (active)
8 | Nc1nc(N)c(N=O)c(N)n1 | -10.9% | -8.85% | 0.6% | 21% | 3.5% | 15.2%
9 | Cc1ccc(O)c(C(=O)c2ccccc2C(=O)O)c1 | 15% | -11.9% | -6.95% | 44.4% | 4.9% | 22.4%
10 | Cc1nc2ccc(Cl)cc2c(=O)[nH]1 | -6.35% | -6.45% | -8.65% | -57.2% | -16.2% | 0.9%
11 | CCOC(=O)c1cc(-c2ccccc2)nc2nc(N)ccc12 | 15.2% | -3.15% | 5.65% | 9.05% | 13.2% | 15.2%
12 | COc1ccccc1CO | 0.85% | -13.8% | 3.85% | 13.7% | 13.8% | -1.15%
13 | O=C(Nc1ccc(Cl)cc1)c1ccc(Cl)cc1Cl | -11.8% | 10.7% | -2.5% | -39.1% | 13.7% | -0.15%
14 | Cc1cnccc1P(=O)(O)O | 13.7% | -4.8% | 6.7% | -21.7% | -3.55% | 5.65%
15 | CCN(CC)CC(C)(C)C(=O)/C=C/c1ccc(C)cc1 | 39.5% | 12.8% | 57.5% | 3.9% | -13.4% | 19.9%
16 | CCOC(=O)CC1(C)SCCN1C(N)=O (stereo unspecified) | 2.25% | 4.35% | -5.85% | -26.3% | 4% | -10.2%
17 | CC1(C)OC2(CC1C1(C)C=CC(=O)O1)CC1C(O)(CCC34CC13C(=O)OC4c1ccoc1)O2 (stereo unspecified) | 3.95% | -17.3% | 3.15% | 6.2% | -3.1% | 10.2%
18 | O=C(O)C(=O)O.[Co+3].[NH-]C(Cc1ccccc1)C(=O)[O-].[NH-]CCN(CC[NH-])CC[NH-] (stereo unspecified) | 28.2% | 15.8% | 8.8% | 22.6% | 2.7% | 25.6%
19 | Cn1cc(S(C)=O)c(=O)c2ccccc21 (stereo unspecified) | 2.65% | -1.6% | -5.6% | -13.9% | 8.3% | -2.35%
20 | O=C(O)C(Br)C1(Br)c2ccccc2-c2ccccc21 (stereo unspecified) | 99.3% (active) | 99.7% (active) | 99.7% (active) | 95.4% (active) | 97.3% (active) | 99.6% (active)
21 | O=S1OC(c2ccccc2)(c2ccccc2)C(c2ccccc2)(c2ccccc2)O1 | -29.9% | -16.6% | 2.2% | 11.6% | -13.2% | -17.4%

Row | SMILES | growth inhibition [1] | growth inhibition [2] | growth inhibition [3] | growth inhibition [4] | growth inhibition [5] | growth inhibition [6]
22 | CC(C)CCCC(C)C1CCC2C3CC=C4CC(O[N+](=O)[O-])CCC4(C)C3CCC12C (stereo unspecified) | -24.8% | -6% | -17.1% | -13.8% | -5.15% | 17.9%
23 | CCOC(=O)CC1OCCO1 | 7.65% | -3.35% | -24.7% | 5.25% | 2.4% | -5.15%
24 | COc1ccc(-c2cc(=O)c3c(O)cc(O)c(-c4cc(-c5cc(=O)c6c(O)cc(OC)cc6o5)ccc4OC)c3o2)cc1 | 39.1% | 17.1% | 5.55% | 24.6% | 27.3% | 20%
25 | CCCCCC/C=C/CCCCCCCc1cccc(OC)c1 (tested in a mixture with another compound) | 3.85% | -5.9% | 3.6% | -14.7% | 1.25% | 12.1%
26 | COC(=O)c1nnn(-c2c(C)cccc2C(C)C)c1C(=O)c1ccccc1 | 6% | -2.45% | -2.15% | -7.6% | -23.8% | 24.1%
27 | CC(COc1ccccc1)N(CCCl)Cc1ccccc1 (stereo unspecified) | 2.7% | 10.8% | -1.4% | -43.3% | 38% | 1.8%
28 | Fc1ccc2nncc(SCc3ccc(Cl)c(Cl)c3)c2c1 | -1% | 0.15% | 3.8% | -11.2% | 18.4% | -2.05%
29 | CCOC(=O)C(C#N)C1CC2CCC1C2 (stereo unspecified) | -30.2% | -57.4% | -22.2% | -4.9% | -27.1% | -56.8%
30 | C=C1C(=O)O[C@H]2[C@H]1CC(=O)/C(C)=C/CC[C@@]1(C)O[C@@H]21 | 32.7% | 21.4% | 32.8% | 21.4% | 25.6% | 7%
31 | COc1cccc(C(=O)c2ccc(OC)cc2C(=O)O)c1 | 5.95% | -10.2% | -2.8% | -31.9% | 4.3% | 0.85%
32 | O=C1c2ccccc2C(=O)c2c1cc1c(c2O)OCO1 | 23.4% | 13.4% | 20.1% | -10.2% | -38% | 46.9%
33 | CC(=O)CC(=O)Nc1cc(C)c(NC(=O)CC(C)=O)cc1C | 26.2% | 26.6% | 31.1% | 7.55% | 38.8% | 30.6%
34 | CCc1c(N)nc(=O)[nH]c1C(=O)O | -4.9% | -0.2% | 10.1% | -26.3% | -26% | -16.6%
35 | Cc1cc(OCC(=O)O)c(Cl)cc1Cl | -13.4% | -9.7% | -50.5% | -22.9% | -17.9% | -11.7%
36 | CN(C)c1ccc(C=C(C(=O)O)C(=O)O)cc1 | -5.2% | 15.3% | -8.1% | 19.4% | 15.7% | 15.5%
37 | CCOC(=O)c1c(C)[nH]c(=S)c(C#N)c1-c1cccc2ccccc12 | -10% | 9.45% | 38% | -12.6% | 17.8% | -31.3%
38 | O=C(Nc1ccccc1)/C(N=Nc1ccccc1)=N\Nc1ccccc1 | -12.6% | -16.1% | -10.4% | -28.4% | 6.6% | 19.8%
39 | O=C(O)C(Br)C(Br)C(=O)Nc1ccc(Br)cc1 (stereo unspecified) | -6.35% | -24.4% | 22.8% | -3.85% | 34.1% | 27.4%
40 | CCOC(=O)C(C)CC(C)C(=O)OCC (stereo unspecified) | 20.6% | -26% | -19.3% | -2.85% | 9.9% | 2.5%
41 | O=S(=O)(N/N=C/c1c(Cl)cccc1Cl)c1ccccc1 | 18.9% | 12.1% | 11.9% | -9.35% | 9.65% | 31.5%
